Source: PubChem BioAssay
Most compounds without a hit are left out; they make up all but 10% or so of the library.
LMNA splice mod: qHTS Assay for Modulators of Lamin A Splicing; HeLa LMNA splicing GFP/RFP minigene ratio, 48 h; Potency, µM (doses to about 46.1 µM), usual class: inhibitors; 200,000 compounds, 0.01% hits; AID 1487, 2009; active means well fitted inhibition curve with a large enough effect in the signal ratio, with a control signal flat, not every such curve was filed as active; inconclusive means small, poorly fitted or top-dose-only effect, or effect the other way, or a change in a side signal; the % refers to the signal ratio
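Read-out is the ratio of GFP to DsRed2 object intensity, acquired by 488 nm laser-scanning cytometry on HeLa lamin A-EGFP minigene reporter cells. Compound incubation 48 hrs at 37 °C in Opti-MEM with 2% FBS; DMSO 0.5% final.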
ALDH1A1 inh: qHTS Assay for Inhibitors of Aldehyde Dehydrogenase 1 (ALDH1A1); 220,000 compounds, 7.3% hits; AID 1030, 2008; Purified ALDH1A1, NADH fluorescence, propionaldehyde substrate; Potency, µM (doses to about 75.3 µM), actives largely listed as inhibitors
Target sequence (P00352 whole entry, looked up): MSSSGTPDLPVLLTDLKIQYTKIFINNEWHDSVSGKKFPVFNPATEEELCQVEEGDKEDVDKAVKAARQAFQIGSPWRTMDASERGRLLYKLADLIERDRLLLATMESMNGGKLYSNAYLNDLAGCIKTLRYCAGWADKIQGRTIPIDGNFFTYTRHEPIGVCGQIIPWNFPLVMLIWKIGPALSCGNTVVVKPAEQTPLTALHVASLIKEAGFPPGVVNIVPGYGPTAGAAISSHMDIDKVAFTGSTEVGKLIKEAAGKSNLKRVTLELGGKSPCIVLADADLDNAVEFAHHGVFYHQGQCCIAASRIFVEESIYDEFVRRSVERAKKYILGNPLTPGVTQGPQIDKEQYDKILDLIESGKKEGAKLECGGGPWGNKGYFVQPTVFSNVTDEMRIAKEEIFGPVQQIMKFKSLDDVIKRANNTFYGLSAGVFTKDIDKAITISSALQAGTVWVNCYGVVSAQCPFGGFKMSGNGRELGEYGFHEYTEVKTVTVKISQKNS
PNC inhibitor: High Content Assay for Compounds that inhibit the Assembly of the Perinucleolar Compartment; PC3M PTB-GFP, PNC prevalence imaging, 16 h; active compounds read low; activity change (PNC), negative = inhibition, % at 10 µM; 140,000 compounds, 3.1% hits; AID 2417, 2010;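 active means readout at or below -70, meaning at least 70% loss of cells showing the perinucleolar compartment, a nuclear body marking cancer cells; inconclusive means readout between -30 and a set limit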
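Compounds are pinned in duplicate onto adhered PC3M cells stably expressing GFP-tagged PTB and incubated 16 h at 37 C. Cells are then fixed, nuclei stained with Hoechst, and PNC-positive cells counted.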
HPGD block: qHTS Assay for Inhibitors of HPGD (15-Hydroxyprostaglandin Dehydrogenase); 15-hydroxyprostaglandin dehydrogenase [NAD(+)] (Homo sapiens), P15428; 150,000 compounds, 4.3% hits; AID 894, 2007; Potency, µM, usual class: inhibitors; purified HPGD, NADH fluorescence kinetic, PGE2 substrate
Target sequence (P15428 whole entry, looked up): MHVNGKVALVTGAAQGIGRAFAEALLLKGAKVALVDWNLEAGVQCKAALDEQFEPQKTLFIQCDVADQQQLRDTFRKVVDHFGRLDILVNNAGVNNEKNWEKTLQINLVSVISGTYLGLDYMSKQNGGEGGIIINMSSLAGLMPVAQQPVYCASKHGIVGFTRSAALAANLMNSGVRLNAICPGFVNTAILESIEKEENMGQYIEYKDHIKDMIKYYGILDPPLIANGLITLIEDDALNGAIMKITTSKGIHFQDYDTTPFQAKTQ
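20 nM HPGD preincubated 15 min at room temperature with compound in 50 mM Tris-HCl pH 8, 0.01% Tween 20. Started with 1 mM NAD+ and 30 uM prostaglandin E2; NADH fluorescence (360/450 nm) read 5 times over 30-s intervals, last minus first.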
ALOX12 inhib: qHTS Assay for Inhibitors of 12-hLO (12-human lipoxygenase) | Potency, µM (doses to about 57.1 µM), usual class: inhibitors | purified 12-hLO, xylenol orange hydroperoxide absorbance | 150,000 compounds, 0.12% hits | AID 1452, 2008; active means well fitted inhibition curve with a large enough effect; inconclusive means small, poorly fitted or top-dose-only effect; further: nearly all actives have a fitted effect of over 55% in size
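Hydroperoxide formation by human 12-lipoxygenase from 40 uM arachidonic acid was followed colorimetrically via ferric-xylenol orange complex, using the 573/405 nm absorbance ratio. Enzyme concentration was 150 nM, with 30 min reaction at room temperature.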
Large screens that a line does not name were inactive. Unless noted, the call rests on the fitted dose curve; in most records, active means well fitted inhibition curve with a large enough effect (not every such curve was filed as active); inconclusive means small, poorly fitted or top-dose-only effect, or another doubt; inactive means no such curve, though single readings can be large or run the other way.

c1ccc(-c2nnc(CSc3nnc(-c4ccncc4)n3Cc3ccco3)o2)cc1	LMNA splice mod inconclusive, HPGD block 20µM
CC1=CC(=O)c2c(O)ccc(O)c2C1=O	ALDH1A1 inh 32µM (no result: LMNA splice mod, PNC inhibitor, HPGD block, ALOX12 inhib)
COc1ccccc1-c1cc(=O)c2cc(O)ccc2o1	HPGD block 15.8µM (no result: LMNA splice mod, PNC inhibitor)
CCCCC/C=N\NC(=O)Cc1ccc([N+](=O)[O-])cc1	PNC inhibitor -95
Cc1cc(C)nc(N2CCCC(C(=O)Nc3ccc4nc(C)c(C)nc4c3)C2)n1 (configuration not stated)	LMNA splice mod inconclusive, ALDH1A1 inh 16µM
O=C(NC1CCCCCC1)C(=S)N1CCCC1	none (no result: LMNA splice mod, PNC inhibitor, HPGD block, ALOX12 inhib)
Cc1ccccc1Nc1nc(-c2sc(NC(=O)c3cccc(Cl)c3)nc2C)cs1	ALDH1A1 inh 17.8µM, PNC inhibitor inconclusive
N=c1c(C(=O)NC2CCCC2)cc2c(=O)n3ccccc3nc2n1C1CCCC1	ALDH1A1 inh inconclusive, HPGD block inconclusive, ALOX12 inhib 32µM
COc1ccc(C2C(C(=O)O)CCC(=O)N2c2ccc(OC)cc2)cc1 (configuration not stated)	none
O=C(CSc1nnc(NC2CCCCC2)s1)Nc1ccc2c(c1)C(=O)c1ccccc1C2=O	LMNA splice mod inconclusive, ALDH1A1 inh 12.6µM (no result: PNC inhibitor, HPGD block, ALOX12 inhib)
O=C1c2ccccc2C(=O)N1CCSc1n[nH]c(=S)s1	ALDH1A1 inh 2.2µM, HPGD block inconclusive
CCOC(=O)c1c(NC(=O)C2c3ccccc3Oc3ccccc32)sc(C(N)=O)c1C	PNC inhibitor inconclusive
COCC(C)N1CC(O)=C(c2nc(-c3ccc(Cl)cc3)cs2)C1=N (configuration not stated)	none (no result: PNC inhibitor, HPGD block, ALOX12 inhib)
CSc1nc(-c2ccco2)nn1S(=O)(=O)c1ccc(C)cc1	ALDH1A1 inh inconclusive, HPGD block inconclusive
CCOc1cc(CNc2ccc(N(C)C)cc2)cc(Br)c1OCC(=O)NC(C)(C)C	LMNA splice mod inconclusive, ALDH1A1 inh 3.2µM, PNC inhibitor inconclusive
CON1C(=O)C(=O)N(OC)C(C)(C)C1(C)C	ALDH1A1 inh 20µM, PNC inhibitor inconclusive
CCn1cnc2scc(-c3ccccc3)c2c1=O	PNC inhibitor -107
O=C(C1CCN(c2nc3ccccc3[nH]2)CC1)N1CCN(c2ccccc2)CC1	none (no result: ALDH1A1 inh, PNC inhibitor, HPGD block, ALOX12 inhib)
Cc1ccc(SCC(=O)NCC(C)C)cc1	HPGD block 15.8µM
O=C(OCCO)c1ccccc1O	none (no result: LMNA splice mod, PNC inhibitor)
Cc1ccc2c(c1)/C(=N/N1C(=O)c3ccccc3C1=O)C(=O)N2	LMNA splice mod inconclusive
CN(C)S(=O)(=O)c1ccc(S(=O)(=O)Nc2ccc3c(c2)oc2ccccc23)cc1	LMNA splice mod inconclusive, ALDH1A1 inh 13µM, PNC inhibitor inconclusive
O=C1c2ccccc2N[C@H](c2cc(Cl)cc(Cl)c2O)N1CCc1ccccn1	none (no result: LMNA splice mod, PNC inhibitor)
NS(=O)(=O)c1cc2c(cc1Cl)N[C@@H]([C@@H]1C[C@@H]3C=C[C@H]1C3)NS2(=O)=O	none (no result: LMNA splice mod, PNC inhibitor)
COc1ccc(N2CC(NC(=O)c3cc4ccccc4o3)CC2=O)cc1OC (configuration not stated)	none (no result: ALDH1A1 inh, PNC inhibitor, HPGD block, ALOX12 inhib)
CCOc1cc(S(=O)(=O)n2nc(C)cc2C)ccc1Br	none (no result: PNC inhibitor, HPGD block, ALOX12 inhib)
O=c1c(/C=N/Nc2ccccc2)c(Sc2nnnn2-c2ccccc2)nc2ccccn12	none
CC1CCCC(C)N1C(=O)CSCc1ccc(Cl)cc1 (configuration not stated)	ALDH1A1 inh 22µM
S=C1NNC2(NN1)C1CC3CC(C1)CC2C3	PNC inhibitor -100.0
CNC(=S)NN(c1ccccc1)c1ccccc1	none
COc1ccc(OC)c(C2CC(=O)N3CN(c4ccccc4F)CSC3=C2C#N)c1 (configuration not stated)	ALDH1A1 inh 4µM, HPGD block 25µM, ALOX12 inhib 32µM
Cc1ccc(-n2nnnc2SCC(=O)N2CCc3ccccc3C2)cc1	ALDH1A1 inh inconclusive, PNC inhibitor -100.0
CCOC(=O)c1cc(S(=O)(=O)N2CCN(c3ccc(F)cc3)CC2)[nH]n1	none (no result: ALDH1A1 inh, PNC inhibitor, HPGD block, ALOX12 inhib)
O=C(O)[C@H]1CCCNC1	none (no result: LMNA splice mod, PNC inhibitor)
CCn1c(CN2CCOCC2)nc2cc(NC(=O)c3cccc([N+](=O)[O-])c3)ccc21	none (no result: ALDH1A1 inh, PNC inhibitor, HPGD block, ALOX12 inhib)
CC(=O)c1ccc(Sc2ccc(C(C)=O)cc2)cc1	LMNA splice mod inconclusive, HPGD block 18µM
CC1CCCN(C2=C(NS(=O)(=O)c3ccc(Cl)cc3)C(=O)c3ccccc3C2=O)C1 (configuration not stated)	LMNA splice mod inconclusive, ALDH1A1 inh 13µM, PNC inhibitor inconclusive
CC1(C)CC(=O)C2=C(C1)N(c1cccnc1)C(N)=C(C#N)C2c1cccs1 (configuration not stated)	LMNA splice mod inconclusive, ALDH1A1 inh 22µM
O=C(O)c1ccc2c(c1)C(=O)N(CCC1=CCCCC1)C2=O	PNC inhibitor inconclusive
CN(C(=O)c1ccc2c(c1)C(=O)N(CCC1=CCCCC1)C2=O)C1CCCCC1	ALDH1A1 inh 0.794µM, HPGD block 14.1µM
CC(C)(C)NC(=O)CSc1ncnc2c1nnn2Cc1ccccc1Cl	LMNA splice mod inconclusive, ALDH1A1 inh inconclusive, HPGD block 32µM
COc1ccc(-c2cc(=O)c3ccccc3s2)cc1	ALDH1A1 inh inconclusive, HPGD block 7.9µM
C#CCCCCCCCCCCCC(O)CC(O)COC(C)=O (configuration not stated)	ALDH1A1 inh 14µM (no result: LMNA splice mod, PNC inhibitor)
CN(C)CCNC(=O)/C=N/O	PNC inhibitor -89
C=CCSC[C@@H]1Nc2cc(Cl)c(S(N)(=O)=O)cc2S(=O)(=O)N1	none (no result: PNC inhibitor)
COc1ccccc1NC(=O)COC(=O)c1ccc([N+](=O)[O-])s1	ALDH1A1 inh 10µM (no result: PNC inhibitor, HPGD block, ALOX12 inhib)
Cc1cccc(C(=O)Nc2c(C(=O)N3CCN(c4ccc(F)cc4)CC3)oc3ccccc23)c1	none (no result: ALDH1A1 inh, PNC inhibitor, HPGD block, ALOX12 inhib)
CCCc1cc(=O)[nH]c(SCc2cc(C(=O)OC)c(C)o2)n1	HPGD block 16µM
CCCCN=C(NNc1ccc(Br)cc1)C(=O)OCC	ALDH1A1 inh 14µM, PNC inhibitor inconclusive
O=C(c1cccs1)N1CCCc2cc(NS(=O)(=O)c3ccc(F)cc3F)ccc21	none (no result: ALDH1A1 inh, PNC inhibitor, HPGD block, ALOX12 inhib)
CC(C)NC(=O)N1CC[C@@]2(CCCN(C(=O)c3ccncc3)C2)C1	none (no result: LMNA splice mod, PNC inhibitor)
COC(=O)c1ccccc1NS(=O)(=O)c1cc2c3c(c1)CC(=O)N3CCC2	none (no result: ALDH1A1 inh, PNC inhibitor, HPGD block, ALOX12 inhib)
COc1cc(OC)c(C2CC(=O)N3CN(C)CSC3=C2C#N)cc1OC (configuration not stated)	ALDH1A1 inh 8.9µM, HPGD block 8.9µM
O=C(NC1(O)C(=O)c2ccccc2C1=O)c1ccccc1	ALDH1A1 inh 1.4µM
